The results in this text go back to PubChem BioAssay (Tox21).

Assay [1] is described as follows: Caspase-3/7 induction in CHO-K1 cells by small molecules, qHTS assay (AID 1346980). Note: nearly all actives have a fitted effect of over 15% in size. The method, boiled down: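 Luminescent Caspase-Glo 3/7 read (30min, room temperature) quantified apoptosis induction. Cells were wild-type CHO-K1, treated with compound for 17hr at 37 C and 5% CO2.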
(In qHTS, concentration-response curves come from the screen itself.)

In assay [2] the target is Nuclear receptor subfamily 1 group I member 2 (Homo sapiens) (UniProt O75469). Put plainly: Human pregnane X receptor (PXR) small molecule agonists, qHTS assay (AID 1346982). Note: nearly all actives have a fitted effect of over 35% in size. The method, boiled down:
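Luciferase signal from ONE-Glo (30 min, room temperature) measured activation of hPXR-driven CYP3A4 reporter expression in PXR-Luc HepG2 cells treated with compounds for 24 hr at 37 C.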

Assay [3] addresses Cytochrome P450 2D6 (Homo sapiens) (UniProt P10635). Put plainly: Cytochrome P450 Family 2 Subfamily D Member 6 (CYP2D6) small molecule antagonists: luciferase reporter qHTS assay (AID 1671196). For activity change, negative = inhibition: series mostly up to about 120 µM. Note: nearly all actives have a fitted effect of over 50% in size. The method, boiled down:
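Read-out is luminescence from luciferin formed by CYP2D6 turnover of a proluciferin substrate, recorded as relative luminescence units. Reactions ran 1 h at room temperature after NADPH regeneration solution was added.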
Background: Reporter assays use an easily measured gene product as a stand-in for the process of interest.

For assay [4], the target named is Cytochrome P450 2C19 (Homo sapiens) (UniProt P33261). Put plainly: Cytochrome P450 Family 2 Subfamily C Member 19 (CYP2C19) small molecule antagonists: luciferase reporter qHTS assay (AID 1671197). For activity change, negative = inhibition: series mostly up to about 120 µM. Note: nearly all actives have a fitted effect of over 65% in size. The method, boiled down: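 Quantitative high-throughput screen of the Tox21 library using CYP2C19 with proluciferin substrate. Reaction: NADPH regeneration, 37C, 1 h, after 10 min compound preincubation at room temperature. Readout: luminescence.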

Assay [5] concerns the target Voltage-gated inwardly rectifying potassium channel KCNH2 (Homo sapiens) (UniProt Q12809). Nature of the assay: Human Ether-a-go-go-Related Gene (hERG) channel small molecule antagonists: fluorescence cell-based qHTS assay (AID 1671200).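 For activity change, negative = inhibition: hERG-expressing U2OS cells given a thallium stimulus after FluxOR II dye loading; series mostly up to about 77 µM.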 Note: nearly all actives have a fitted effect of over 50% in size. In outline: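 Fluorescence at 540 nm emission (480 nm excitation) was recorded kinetically for 2 min at 1-second intervals once the thallium-containing stimulus reached cells previously loaded with FluxOR II dye.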

Assay [6] concerns the target Cytochrome P450 3A4 (Homo sapiens) (UniProt P08684). Nature of the assay: Cytochrome P450 Family 3 Subfamily A Member 4 (CYP3A4) small molecule antagonists: luciferase reporter qHTS assay (AID 1671201). For activity change, negative = inhibition: series mostly up to about 120 µM. Note: nearly all actives have a fitted effect of over 50% in size. The method, boiled down: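 qHTS, 1536-well. CYP3A4 + proluciferin substrate, cpd 10 min RT → NADPH regen 1 h RT → detection reagent 20 min → luminescence (RLU). Ketoconazole positive control.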

In assay [7] the target is Cytochrome P450 1A2 (Homo sapiens) (UniProt P05177). Put plainly: Cytochrome P450 Family 1 Subfamily A Member 2 (CYP1A2) small molecule antagonists: luciferase reporter qHTS assay (AID 1671199). For activity change, negative = inhibition: series mostly up to about 120 µM. Note: nearly all actives have a fitted effect of over 50% in size. In outline:
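P450-Glo CYP1A2, 1536-well qHTS: enzyme/proluciferin substrate + cpd (DMSO), 10 min RT; NADPH regen, 1 h RT; detection reagent, 20 min; luminescence, RLU.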

Assay [8] deals with Cytochrome P450 2C9 (Homo sapiens) (UniProt P11712). Nature of the assay: Cytochrome P450 Family 2 Subfamily C Member 9 (CYP2C9) small molecule antagonists: luciferase reporter qHTS assay (AID 1671198). For activity change, negative = inhibition: series mostly up to about 120 µM. Note: nearly all actives have a fitted effect of over 50% in size. In outline: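 Enzyme-substrate mix preincubated with compound 10 min at room temperature; reaction started with NADPH regeneration solution, 1 h 37C. Luminescent luciferin product read after 20 min detection reagent.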

Molecules are shown by their SMILES. Values without a mark were called inactive. Records with an inconclusive call do not appear. Calls of active or inactive are those of the source. Calls come from the whole dose curve; as a rule, active = well fitted curve in the direction sought with a large enough effect in the repeat runs; inconclusive = weak or mixed curves; inactive = no such curve, though single readings can be large; an effect the other way counts as inactive or inconclusive.
% is set by controls: 0 for no effect and ±100 for the full control effect; potency is the fitted concentration of half-maximal effect.

Cytochrome P450 3A4 (Homo sapiens), sequence (P08684 whole entry, looked up): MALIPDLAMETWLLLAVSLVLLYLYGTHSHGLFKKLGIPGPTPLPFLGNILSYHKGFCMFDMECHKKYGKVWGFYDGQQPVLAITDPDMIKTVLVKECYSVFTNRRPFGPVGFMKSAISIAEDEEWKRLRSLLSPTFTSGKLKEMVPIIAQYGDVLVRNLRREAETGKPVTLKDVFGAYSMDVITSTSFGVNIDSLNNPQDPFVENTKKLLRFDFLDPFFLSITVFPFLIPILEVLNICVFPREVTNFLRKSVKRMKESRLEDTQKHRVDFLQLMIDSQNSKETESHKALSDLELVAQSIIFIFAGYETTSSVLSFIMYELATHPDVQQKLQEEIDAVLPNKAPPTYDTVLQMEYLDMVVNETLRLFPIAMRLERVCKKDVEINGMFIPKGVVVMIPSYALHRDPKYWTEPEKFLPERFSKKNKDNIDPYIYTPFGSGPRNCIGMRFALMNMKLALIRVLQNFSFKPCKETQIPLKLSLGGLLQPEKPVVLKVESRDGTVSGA
Nuclear receptor subfamily 1 group I member 2 (Homo sapiens), sequence (O75469 whole entry, looked up): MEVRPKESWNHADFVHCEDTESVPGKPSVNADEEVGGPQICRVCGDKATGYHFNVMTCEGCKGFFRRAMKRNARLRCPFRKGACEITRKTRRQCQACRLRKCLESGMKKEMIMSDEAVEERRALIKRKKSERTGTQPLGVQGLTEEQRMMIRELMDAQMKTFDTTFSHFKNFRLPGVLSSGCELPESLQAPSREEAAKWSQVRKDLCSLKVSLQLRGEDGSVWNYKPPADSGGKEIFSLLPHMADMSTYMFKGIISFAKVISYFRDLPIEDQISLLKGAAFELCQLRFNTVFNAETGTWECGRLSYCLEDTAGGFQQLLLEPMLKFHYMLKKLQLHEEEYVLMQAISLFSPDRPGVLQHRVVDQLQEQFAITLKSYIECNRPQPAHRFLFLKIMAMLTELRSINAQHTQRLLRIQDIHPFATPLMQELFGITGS
Cytochrome P450 2C9 (Homo sapiens), sequence (P11712 whole entry, looked up): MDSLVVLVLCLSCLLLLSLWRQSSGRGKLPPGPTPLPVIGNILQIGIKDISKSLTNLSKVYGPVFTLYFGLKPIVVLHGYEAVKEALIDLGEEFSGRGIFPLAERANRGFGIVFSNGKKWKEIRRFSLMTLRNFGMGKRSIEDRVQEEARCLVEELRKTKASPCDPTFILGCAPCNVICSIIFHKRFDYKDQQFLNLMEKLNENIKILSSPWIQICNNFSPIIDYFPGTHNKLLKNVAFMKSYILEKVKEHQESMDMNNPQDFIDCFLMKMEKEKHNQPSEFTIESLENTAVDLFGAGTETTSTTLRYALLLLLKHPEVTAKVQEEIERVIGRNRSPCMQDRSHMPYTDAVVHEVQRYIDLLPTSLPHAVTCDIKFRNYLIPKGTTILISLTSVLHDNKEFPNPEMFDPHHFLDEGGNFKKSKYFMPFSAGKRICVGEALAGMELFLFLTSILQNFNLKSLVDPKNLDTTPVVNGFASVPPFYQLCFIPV
Cytochrome P450 1A2 (Homo sapiens), sequence (P05177 whole entry, looked up): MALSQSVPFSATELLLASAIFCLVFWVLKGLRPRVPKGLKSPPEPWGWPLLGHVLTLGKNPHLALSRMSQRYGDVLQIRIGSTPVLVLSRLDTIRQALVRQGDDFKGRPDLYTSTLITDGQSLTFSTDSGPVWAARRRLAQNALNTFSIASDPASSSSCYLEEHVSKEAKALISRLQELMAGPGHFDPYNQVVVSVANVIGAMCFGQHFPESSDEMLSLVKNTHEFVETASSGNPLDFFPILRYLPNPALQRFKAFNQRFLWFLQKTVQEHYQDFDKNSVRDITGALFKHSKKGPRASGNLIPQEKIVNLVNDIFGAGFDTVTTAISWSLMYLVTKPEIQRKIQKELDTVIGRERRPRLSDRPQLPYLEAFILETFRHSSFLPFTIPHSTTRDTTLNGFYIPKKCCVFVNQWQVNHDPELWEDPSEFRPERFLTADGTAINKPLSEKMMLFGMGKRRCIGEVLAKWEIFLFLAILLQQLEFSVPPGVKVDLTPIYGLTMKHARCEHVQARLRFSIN
Cytochrome P450 2C19 (Homo sapiens), sequence (P33261 whole entry, looked up): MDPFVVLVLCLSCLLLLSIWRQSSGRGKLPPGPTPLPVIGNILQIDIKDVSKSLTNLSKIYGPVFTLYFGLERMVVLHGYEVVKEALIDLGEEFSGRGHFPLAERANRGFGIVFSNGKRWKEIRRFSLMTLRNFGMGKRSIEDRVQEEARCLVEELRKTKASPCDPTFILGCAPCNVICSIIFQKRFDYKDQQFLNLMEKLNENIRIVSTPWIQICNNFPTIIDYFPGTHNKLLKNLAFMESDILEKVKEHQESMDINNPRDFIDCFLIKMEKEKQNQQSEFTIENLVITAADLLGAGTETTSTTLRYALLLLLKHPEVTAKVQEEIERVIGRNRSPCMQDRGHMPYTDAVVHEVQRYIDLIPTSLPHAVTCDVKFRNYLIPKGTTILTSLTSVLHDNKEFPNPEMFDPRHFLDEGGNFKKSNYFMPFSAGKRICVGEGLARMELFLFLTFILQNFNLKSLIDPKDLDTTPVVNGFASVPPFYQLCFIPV
Voltage-gated inwardly rectifying potassium channel KCNH2 (Homo sapiens), sequence (Q12809 whole entry, looked up): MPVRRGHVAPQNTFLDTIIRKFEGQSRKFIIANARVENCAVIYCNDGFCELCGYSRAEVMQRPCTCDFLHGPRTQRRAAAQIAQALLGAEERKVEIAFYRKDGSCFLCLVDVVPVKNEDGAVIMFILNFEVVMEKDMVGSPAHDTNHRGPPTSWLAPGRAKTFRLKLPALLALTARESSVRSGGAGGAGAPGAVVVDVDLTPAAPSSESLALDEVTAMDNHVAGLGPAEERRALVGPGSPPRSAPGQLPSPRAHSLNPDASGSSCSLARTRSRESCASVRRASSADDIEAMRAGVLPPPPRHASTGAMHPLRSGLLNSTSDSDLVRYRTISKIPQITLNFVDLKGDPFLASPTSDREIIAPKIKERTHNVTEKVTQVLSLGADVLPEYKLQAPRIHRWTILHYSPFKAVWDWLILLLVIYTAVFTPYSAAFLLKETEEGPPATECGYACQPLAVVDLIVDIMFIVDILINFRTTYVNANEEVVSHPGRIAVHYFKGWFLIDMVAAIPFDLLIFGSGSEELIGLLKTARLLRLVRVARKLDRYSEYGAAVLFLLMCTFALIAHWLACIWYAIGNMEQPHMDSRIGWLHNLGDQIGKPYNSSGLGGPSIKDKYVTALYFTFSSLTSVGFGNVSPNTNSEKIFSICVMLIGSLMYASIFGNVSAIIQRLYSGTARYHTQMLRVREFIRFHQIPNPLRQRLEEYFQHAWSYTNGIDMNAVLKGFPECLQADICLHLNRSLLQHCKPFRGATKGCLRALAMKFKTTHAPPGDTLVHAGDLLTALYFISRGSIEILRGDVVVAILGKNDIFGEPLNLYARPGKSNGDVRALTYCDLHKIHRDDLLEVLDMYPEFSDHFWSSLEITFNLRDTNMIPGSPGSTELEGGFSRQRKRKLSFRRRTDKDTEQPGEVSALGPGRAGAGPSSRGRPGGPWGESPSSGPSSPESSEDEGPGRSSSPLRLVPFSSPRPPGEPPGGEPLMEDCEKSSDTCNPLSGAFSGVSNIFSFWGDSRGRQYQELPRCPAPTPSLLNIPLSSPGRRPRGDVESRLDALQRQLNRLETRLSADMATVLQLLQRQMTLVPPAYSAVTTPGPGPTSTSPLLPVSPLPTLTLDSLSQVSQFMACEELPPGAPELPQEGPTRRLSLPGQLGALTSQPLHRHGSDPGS
Cytochrome P450 2D6 (Homo sapiens), sequence (P10635 whole entry, looked up): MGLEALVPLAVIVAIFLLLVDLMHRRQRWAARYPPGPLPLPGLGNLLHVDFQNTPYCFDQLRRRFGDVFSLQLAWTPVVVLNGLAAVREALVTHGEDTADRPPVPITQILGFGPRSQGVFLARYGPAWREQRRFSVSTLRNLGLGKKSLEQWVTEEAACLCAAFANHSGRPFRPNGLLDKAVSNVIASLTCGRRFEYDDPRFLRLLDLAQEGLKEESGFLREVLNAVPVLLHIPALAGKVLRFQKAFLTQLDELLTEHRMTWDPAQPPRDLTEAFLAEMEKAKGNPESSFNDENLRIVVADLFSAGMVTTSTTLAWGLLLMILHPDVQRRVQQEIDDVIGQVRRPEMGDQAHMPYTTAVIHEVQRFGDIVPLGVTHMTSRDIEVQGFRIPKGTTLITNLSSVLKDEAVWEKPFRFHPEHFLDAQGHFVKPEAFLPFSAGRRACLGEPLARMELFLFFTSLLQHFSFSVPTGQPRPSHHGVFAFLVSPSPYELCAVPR

Take `O=C1OC2(c3ccccc31)c1ccc(O)c(Br)c1Oc1c2ccc(O)c1Br`: the Potency entry in assay [1], in assay [2], in assay [3] and in assay [6] was “inactive” each time. For the same compound, the Potency in assay [4] was 89.4 µM (active); in assay [5], 34.7 µM (active).

In the case of `O=C1c2ccccc2C(=O)c2c(Cl)cccc21`, the Potency result in assay [1], in assay [3], in assay [5] and in assay [6] was “inactive” in each case. The Potency is 10.2 µM (active) in assay [2], 18.8 µM (active) in assay [4] and 0.0473 µM (active) in assay [7].

Regarding `c1ccc2c(c1)-c1ccc3ccc4cccc5cc-2c1c3c45`, the Potency entry in assay [1], in assay [2], in assay [3], in assay [4], in assay [5] and in assay [6] was “inactive” throughout. In assay [7], the Potency was 0.219 µM (active).

For the compound `CCc1c(C)cc(N)c(CC)c1N`, the Potency result in assay [1] and in assay [5] was “inactive” in each case. In addition, the Potency in assay [2] was 24.3 µM (active); in assay [3], 4.48 µM (active); in assay [4], 14.2 µM (active); in assay [7], 20 µM (active); in assay [6] it was 15.9 µM (active).

Regarding `C=CC(=O)OCC(Br)CBr` (stereo not drawn), the Potency result in assay [1], in assay [2], in assay [3], in assay [4], in assay [8] and in assay [7] was “inactive” throughout. The Potency result in assay [5] and in assay [6] was “inactive” each time.

`Cc1cccc2c1ccc1ccccc12`: the Potency entry in assay [1], in assay [2], in assay [3], in assay [5] and in assay [6] was “inactive” in each case. For the same compound, the results for the Potency in assay [4] and in assay [7] were 79.6 µM (active) and 6.33 µM (active), respectively.

On to `Nc1ccc(Oc2cccc(Oc3ccc(N)cc3)c2)cc1`, for which the Potency entry in assay [1], in assay [2] and in assay [7] was “inactive” each time. For the same compound, the Potency in assay [4] is 11.2 µM (active); in assay [8] it was 6.33 µM (active); in assay [6], 6.33 µM (active).

For `O=C1CCC/C=C\CCCCCCCCCC1`, the Potency result in assay [1], in assay [3] and in assay [4] was “inactive” each time. For the same compound, the results for the Potency in assay [2] and in assay [6] were 30.6 µM (active) and 31.7 µM (active), respectively.

As to `O=C1CCC(=O)N1`, the Potency result in assay [1], in assay [2], in assay [3], in assay [4], in assay [8] and in assay [7] was “inactive” throughout. The Potency entry in assay [5] and in assay [6] was “inactive” each time.

For the compound `CCCCCCCC/C=C\CCCCCCCC(=O)N(CCO)CCO`, the Potency entry in assay [1] was “inactive”. The Potency in assay [2] is 60.9 µM (active); in assay [4] it was 19.9 µM (active); in assay [8], 14.1 µM (active); in assay [6], 15.8 µM (active).

In the case of `O[Si](c1ccccc1)(c1ccccc1)c1ccccc1`, the Potency result in assay [1], in assay [3], in assay [7] and in assay [6] was “inactive” throughout. Also, the Potency is 27.3 µM (active) in assay [2], 0.502 µM (active) in assay [4] and 0.564 µM (active) in assay [8].

With `c1ccc(-c2ccc(C(c3ccccc3)n3ccnc3)cc2)cc1` (stereo not drawn), in assay [1], the Potency entry was “inactive”. Moreover, the Potency in assay [2] is 23.7 µM (active); in assay [3] it was 1.55 µM (active); in assay [4] it was 0.617 µM (active); in assay [8] it was 0.219 µM (active); in assay [7], 5.49 µM (active); in assay [5], 7.56 µM (active).

In the case of `CCCCC/C=C\C=C\C(=O)OCC`, the Potency entry in assay [1] was “inactive”. For the same compound, the Potency in assay [2] is 63.7 µM (active); in assay [3], 46.7 µM (active); in assay [4] it was 23.4 µM (active); in assay [8], 13.2 µM (active); in assay [6], 16.6 µM (active).

As to `O=C(Nc1ccccc1)c1cc(Cl)ccc1O`, the Potency entry in assay [1] was “inactive”. Also, the Potency in assay [2] is 15.4 µM (active); in assay [3] it was 39.9 µM (active); in assay [4], 35.6 µM (active); in assay [8], 17.8 µM (active); in assay [7], 12.6 µM (active).

As for `c1ccc2cc3c4ccccc4c4ccccc4c3cc2c1`, the Potency result in assay [1], in assay [3] and in assay [8] was “inactive” each time. In addition, the Potency in assay [2] was 4.88 µM (active).

On to `O=S(=O)(c1ccc(OCc2ccccc2)cc1)c1ccccc1O`, for which the Potency result in assay [1], in assay [5] and in assay [6] was “inactive” each time. Further, the Potency in assay [2] was 61.1 µM (active); in assay [4], 6.33 µM (active); in assay [8], 39.9 µM (active).

Turning to `CCCCNc1ccc(NCCCC)c2c1C(=O)c1ccccc1C2=O`, in assay [1], the caspase-3/7 activation is 2.79% [at 19 µM]. Moreover, the activation in assay [2] is 2.95% [at 19 µM]. The activity change, negative = inhibition is 0.95% [at 23.6 µM] in assay [3]; -5.26% [at 23.6 µM] in assay [4]; -1.25% [at 23.6 µM] in assay [8]; -6.35% [at 15.8 µM] in assay [5]; 15.3% [at 23.6 µM] in assay [6].

On to `CC(Cc1ccc(O)c(O)c1)C(C)Cc1ccc(O)c(O)c1` (stereo not drawn), for which the Potency entry in assay [1], in assay [3] and in assay [7] was “inactive” in each case. For the same compound, the Potency in assay [2] was 21.7 µM (active); in assay [4] it was 35.6 µM (active); in assay [8], 12.6 µM (active); in assay [6], 35.6 µM (active).

In the case of `Clc1nc(C(Cl)(Cl)Cl)c(Cl)c(Cl)c1Cl`, the Potency is 30.6 µM (active) in assay [1]; 31.7 µM (active) in assay [3]; 31.7 µM (active) in assay [4]; 2.52 µM (active) in assay [7]; 49 µM (active) in assay [5]; 3.99 µM (active) in assay [6]. The Potency entry in assay [2] is “inactive”.

Take `[Cl][Sc]([Cl])[Cl]`: the Potency entry in assay [1], in assay [2], in assay [3], in assay [4], in assay [8] and in assay [7] was “inactive” each time. Besides, the Potency result in assay [5] and in assay [6] was “inactive” each time.

Take `C1CCSC1`: the Potency result in assay [1], in assay [2], in assay [3], in assay [4], in assay [8] and in assay [7] was “inactive” each time. The Potency entry in assay [5] and in assay [6] was “inactive” each time.

As for `CC(O)(c1ccc(Cl)cc1)c1ccc(Cl)cc1`, the Potency result in assay [1] and in assay [6] was “inactive” each time. For the same compound, the Potency in assay [2] was 27.3 µM (active); in assay [4] it was 0.113 µM (active); in assay [8] it was 7.96 µM (active); in assay [7], 31.7 µM (active); in assay [5] it was 49 µM (active).

Regarding `Oc1cccc2c(O)cccc12`, the Potency entry in assay [1] and in assay [5] was “inactive” throughout. The Potency was 54.5 µM (active) in assay [2]; 39.9 µM (active) in assay [3]; 17.8 µM (active) in assay [4]; 22.4 µM (active) in assay [8]; 22.4 µM (active) in assay [7].
